The values that follow come from PubChem BioAssay (EPA / NIEHS).

Holding throughout (details): mRNA level, 48 h; actives raise or lower the signal
Read-out in assay [1]: Ezrin (EZR), EZR (gene 7430)
As to the kind of experiment: LTEA_HepaRG_EZR: Life Technologies and Expression Analysis (LTEA) Assay for Ezrin (EZR) using HepaRG (AID 2283491). In a few lines:
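HepaRG, 48 h chemical exposure, 8-pt half-log series from 100 uM, 0.5% DMSO vehicle, duplicates. Read-out: EZR mRNA by TaqMan qRT-PCR (Fluidigm array), housekeeping-normalized; bidirectional curve fit vs DMSO baseline.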

Read-out in assay [2]: Fatty Acid-Binding Protein 1 (FABP1), FABP1 (gene 2168)
As to the kind of experiment: LTEA_HepaRG_FABP1: Life Technologies and Expression Analysis (LTEA) Assay for Fatty Acid-Binding Protein 1 (FABP1) using HepaRG (AID 2283494). The procedure, abridged:
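Differentiated human HepaRG cells exposed 48 h in serum-free induction medium to eight half-log concentrations up to 100 uM (0.5% DMSO), duplicate. FABP1 mRNA by qRT-PCR, normalised to ACTB, GAPDH, POLR2A; bidirectional fitting against DMSO.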

Read-out in assay [3]: Cytochrome P450 7A1 (Homo sapiens) (UniProt P22680)
Kind of assay: LTEA_HepaRG_CYP7A1: Life Technologies and Expression Analysis (LTEA) Assay for Cytochrome P450 7A1 (CYP7A1) using HepaRG (AID 2283496). The procedure, abridged:
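HepaRG cells plated 48 h, then switched to serum-free induction medium and exposed in duplicate for 48 h to 8-point half-log series from 100 uM in 0.5% DMSO. CYP7A1 mRNA by qRT-PCR (TaqMan), normalized to ACTB/GAPDH/POLR2A; bidirectional fit versus DMSO.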

Read-out in assay [4]: Glutathione S-Transferase (GSTA2), GSTA2 (gene 2939)
As to the kind of experiment: LTEA_HepaRG_GSTA2: Life Technologies and Expression Analysis (LTEA) Assay for Glutathione S-Transferase (GSTA2) using HepaRG (AID 2283497). The procedure, abridged: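 Differentiated human HepaRG cells were exposed in duplicate for 48 h in serum-free induction medium, 8 points from 100 uM top in half-log steps, 0.5% DMSO. GSTA2 mRNA was measured by TaqMan qRT-PCR, normalized to ACTB, GAPDH and POLR2A; bidirectional fit versus DMSO.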

Read-out in assay [5]: Glutamate-cysteine ligase catalytic (GCLC), GCLC (gene 2729)
Kind of assay: LTEA_HepaRG_GCLC: Life Technologies and Expression Analysis (LTEA) Assay for Glutamate-cysteine ligase catalytic (GCLC) using HepaRG (AID 2283498). In a few lines:
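Differentiated HepaRG cells exposed 48 h in serum-free induction medium, eight-point half-log series topping at 100 uM in 0.5% DMSO, duplicates. GCLC mRNA by qRT-PCR normalized to ACTB, GAPDH and POLR2A, fitted bidirectionally versus DMSO.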

Read-out in assay [6]: growth arrest and DNA damage 45 (GADD45G), GADD45G (gene 10912)
As to the kind of experiment: LTEA_HepaRG_GADD45G: Life Technologies and Expression Analysis (LTEA) Assay for growth arrest and DNA damage 45 (GADD45G) using HepaRG (AID 2283499). In a few lines: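 Differentiated human HepaRG cells, 48 h post-plating, exposed 48 h in serum-free induction medium to 8 half-log concentrations (top 100 uM, 0.5% DMSO) in duplicate. GADD45G mRNA measured by Fluidigm TaqMan qRT-PCR, normalized to ACTB, GAPDH, POLR2A; bidirectional fit versus DMSO.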

Read-out in assay [7]: Glutamate-cysteine ligase regulatory (GCLM), GCLM (gene 2730)
Kind of assay: LTEA_HepaRG_GCLM: Life Technologies and Expression Analysis (LTEA) Assay for Glutamate-cysteine ligase regulatory (GCLM) using HepaRG (AID 2283500). In a few lines: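 Cells were plated, cultured 48 h, switched to serum-free induction medium, then dosed in duplicate for 48 h at eight half-log concentrations up to 100 uM. RNA was then profiled by qRT-PCR; gain or loss versus DMSO was fitted.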

Read-out in assay [8]: Glutathione S-transferase M3 (GSTM3), GSTM3 (gene 2947)
Kind of assay: LTEA_HepaRG_GSTM3: Life Technologies and Expression Analysis (LTEA) Assay for Glutathione S-transferase M3 (GSTM3) using HepaRG (AID 2283501). The procedure, abridged:
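Differentiated human HepaRG cells were exposed in duplicate for 48 h in serum-free induction medium, 8 points from 100 uM top in half-log steps, 0.5% DMSO. GSTM3 mRNA was measured by TaqMan qRT-PCR, normalized to ACTB, GAPDH and POLR2A; bidirectional fit versus DMSO.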

Read-out in assay [9]: Heat shock 70 kDa protein 1 (HSPA1A), gene 3303
As to the kind of experiment: LTEA_HepaRG_HSPA1A: Life Technologies and Expression Analysis (LTEA) Assay for Heat shock 70 kDa protein 1 (HSPA1A) using HepaRG (AID 2283502). In a few lines: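 Readout is HSPA1A transcript level by microfluidic qRT-PCR, normalized to three housekeeping genes and analysed for gain or loss of signal relative to 0.5% DMSO. Human HepaRG cultures received test chemicals for 48 h at up to 100 uM.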

Read-out in assay [10]: 3-Hydroxy-3-Methylglutaryl-CoA Synthase 2 (HMGCS2), HMGCS2 (gene 3158)
Kind of assay: LTEA_HepaRG_HMGCS2: Life Technologies and Expression Analysis (LTEA) Assay for 3-Hydroxy-3-Methylglutaryl-CoA Synthase 2 (HMGCS2) using HepaRG (AID 2283504). In a few lines: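 Human HepaRG cells in serum-free induction medium were exposed in duplicate for 48 h to 8-point half-log series from 100 uM top in 0.5% DMSO. HMGCS2 mRNA measured by TaqMan qRT-PCR, normalised to ACTB, GAPDH, POLR2A; bidirectional fit versus DMSO.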

Read-out in assay [11]: Insulin Like Growth Factor 1 (IGF1), IGF1 (gene 3479)
Kind of assay: LTEA_HepaRG_IGF1: Life Technologies and Expression Analysis (LTEA) Assay for Insulin Like Growth Factor 1 (IGF1) using HepaRG (AID 2283506). In a few lines: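 HepaRG, plated 48 h, then switched to serum-free induction media; test chemical 8-pt half-log from 100 uM (0.5% DMSO), duplicate, 48 h. Lysis in RLT, TaqMan qRT-PCR, norm. ACTB/GAPDH/POLR2A. Bidirectional fit vs DMSO.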

Read-out in assay [12]: Intercellular Adhesion Molecule 1 (ICAM1), ICAM1 (gene 3383)
As to the kind of experiment: LTEA_HepaRG_ICAM1: Life Technologies and Expression Analysis (LTEA) Assay for Intercellular Adhesion Molecule 1 (ICAM1) using HepaRG (AID 2283507). The procedure, abridged: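 Differentiated human HepaRG cells in serum-free induction medium exposed 48 h in duplicate to 8 half-log concentrations (top 100 uM, 0.5% DMSO). ICAM1 mRNA quantified by TaqMan qRT-PCR, normalized to ACTB, GAPDH and POLR2A; bidirectional fitting versus DMSO.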

Read-out in assay [13]: Insulin-like growth factor-binding protein 1 (IGFBP1), IGFBP1 (gene 3484)
Kind of assay: LTEA_HepaRG_IGFBP1: Life Technologies and Expression Analysis (LTEA) Assay for Insulin-like growth factor-binding protein 1 (IGFBP1) using HepaRG (AID 2283508). In a few lines:
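HepaRG cells, plated 48 h then switched to serum-free induction medium, exposed in duplicate for 48 h to 8-point half-log series from 100 uM in 0.5% DMSO. mRNA measured by qRT-PCR, normalized to ACTB/GAPDH/POLR2A; bidirectional fit versus DMSO.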

Read-out in assay [14]: Interleukin 6 (IL6), IL6 (gene 3569)
As to the kind of experiment: LTEA_HepaRG_IL6: Life Technologies and Expression Analysis (LTEA) Assay for Interleukin 6 (IL6) using HepaRG (AID 2283509). In a few lines:
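HepaRG cells exposed in duplicate for 48 h to eight half-log concentrations, top 100 uM, in 0.5% DMSO serum-free induction medium. mRNA measured by qRT-PCR, normalized to ACTB, GAPDH and POLR2A. Bidirectional fit versus DMSO.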

Read-out in assay [15]: Interleukin 6 Receptor (IL6R), IL6R (gene 3570)
As to the kind of experiment: LTEA_HepaRG_IL6R: Life Technologies and Expression Analysis (LTEA) Assay for Interleukin 6 Receptor (IL6R) using HepaRG (AID 2283510). In a few lines: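 Readout is IL6R transcript level by TaqMan qRT-PCR, normalized to three housekeeping genes and fitted bidirectionally against 0.5% DMSO controls. Human HepaRG cells received chemicals for 48 h in serum-free induction medium, highest concentration 100 uM.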

Read-out in assay [16]: Cytochrome P450 3A7 (Homo sapiens) (UniProt P24462)
Kind of assay: LTEA_HepaRG_CYP3A7: Life Technologies and Expression Analysis (LTEA) Assay for CYP3A7 using HepaRG (AID 2283492). The procedure, abridged: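 Differentiated HepaRG cells in serum-free induction medium exposed 48 h in duplicate to 8-point half-log series from 100 uM top in 0.5% DMSO. CYP3A7 mRNA by qRT-PCR, normalized to ACTB/GAPDH/POLR2A, bidirectional fit versus DMSO.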

Read-out in assay [17]: Hypoxia-inducible factor 1-alpha (Homo sapiens) (UniProt Q16665)
Kind of assay: LTEA_HepaRG_HIF1A: Life Technologies and Expression Analysis (LTEA) Assay for Hypoxia-inducible factor 1 (HIF1A) Trancription factor using HepaRG (AID 2283503). In a few lines: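 Differentiated HepaRG cells in serum-free induction medium exposed 48 h, in duplicate, to 8-point half-log series from 100 uM in 0.5% DMSO. HIF1A mRNA measured by TaqMan qRT-PCR, normalized to ACTB/GAPDH/POLR2A, fitted bidirectionally versus DMSO.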

Read-out in a further assay: HGF (gene 3082)
As to the kind of experiment: LTEA_HepaRG_HGF: Life Technologies and Expression Analysis (LTEA) Assay for Hepatocyte Growth Facto (HGF) using HepaRG (AID 2283505). The procedure, abridged: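 Differentiated HepaRG cells in serum-free induction medium exposed 48 h in duplicate, 8 half-log concentrations from 100 uM in 0.5% DMSO. HGF mRNA by qRT-PCR, normalised to ACTB, GAPDH, POLR2A; bidirectional fitting.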

Active and inactive are the calls of the source. The calls were made as follows: active = hit-call score of the fitted dose curve at least 0.9, where 1 is the maximum; inactive = score below 0.9.

Cytochrome P450 3A7 (Homo sapiens), sequence (P24462 whole entry, looked up): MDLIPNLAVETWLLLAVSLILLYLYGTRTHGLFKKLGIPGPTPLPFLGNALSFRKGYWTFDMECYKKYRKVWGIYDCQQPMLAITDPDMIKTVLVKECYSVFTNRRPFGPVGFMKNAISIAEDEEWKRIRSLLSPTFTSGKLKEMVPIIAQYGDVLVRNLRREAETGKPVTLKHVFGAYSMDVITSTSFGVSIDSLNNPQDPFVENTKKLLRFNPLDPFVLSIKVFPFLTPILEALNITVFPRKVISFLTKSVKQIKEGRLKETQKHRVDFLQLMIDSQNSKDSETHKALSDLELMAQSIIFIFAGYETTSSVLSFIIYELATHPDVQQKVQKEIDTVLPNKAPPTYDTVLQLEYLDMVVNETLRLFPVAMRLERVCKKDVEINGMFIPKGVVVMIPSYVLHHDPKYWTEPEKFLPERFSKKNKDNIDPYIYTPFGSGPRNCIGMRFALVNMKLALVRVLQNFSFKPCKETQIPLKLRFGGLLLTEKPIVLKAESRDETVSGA
Hypoxia-inducible factor 1-alpha (Homo sapiens), sequence (Q16665 whole entry, looked up): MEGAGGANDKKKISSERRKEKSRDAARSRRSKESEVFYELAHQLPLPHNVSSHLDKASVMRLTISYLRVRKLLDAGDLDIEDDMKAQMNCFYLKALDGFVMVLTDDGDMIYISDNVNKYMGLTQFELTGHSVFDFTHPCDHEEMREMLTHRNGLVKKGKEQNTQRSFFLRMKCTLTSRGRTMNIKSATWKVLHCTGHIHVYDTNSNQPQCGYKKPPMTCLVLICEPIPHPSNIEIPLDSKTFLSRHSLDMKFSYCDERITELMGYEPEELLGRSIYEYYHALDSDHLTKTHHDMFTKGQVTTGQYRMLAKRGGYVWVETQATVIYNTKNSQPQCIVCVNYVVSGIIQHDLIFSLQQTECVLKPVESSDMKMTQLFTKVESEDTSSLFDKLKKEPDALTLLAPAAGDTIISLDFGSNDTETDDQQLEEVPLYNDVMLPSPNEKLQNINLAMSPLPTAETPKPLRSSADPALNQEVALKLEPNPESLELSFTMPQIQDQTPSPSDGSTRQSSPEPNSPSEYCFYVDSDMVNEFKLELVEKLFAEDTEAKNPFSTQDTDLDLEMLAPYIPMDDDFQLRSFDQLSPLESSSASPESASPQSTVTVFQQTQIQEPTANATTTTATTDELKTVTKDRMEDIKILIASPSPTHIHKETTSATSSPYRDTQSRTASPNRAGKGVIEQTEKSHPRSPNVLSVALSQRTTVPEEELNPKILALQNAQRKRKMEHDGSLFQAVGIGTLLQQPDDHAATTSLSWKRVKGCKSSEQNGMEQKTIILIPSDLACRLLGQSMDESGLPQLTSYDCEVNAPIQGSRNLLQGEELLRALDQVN

Broadly, the AC50 is the concentration at which the activity in the assay is half-maximal. `C#C[C@]1(O)CC[C@H]2[C@@H]3CCC4=CC(=O)CC[C@@H]4[C@H]3CC[C@@]21C`: the result in assay [1], in assay [2], in assay [5], in [6], in [7] and in [8] was inactive. For the same molecule, the call in [9], in assay [10], in [11], in [12], in assay [13] and in [14] was inactive. Further, the outcome in [15] was inactive. Moreover, the results for the AC50 in assay [3] and in [4] were 0.299 µM (active) and 6.05 µM (active), respectively.

As for `O=[N+]([O-])c1ccc(O)cc1`, the outcome in assay [1], in [16], in assay [2], in assay [3], in [4] and in assay [5] was inactive. Besides, the molecule was classed as inactive in [6], in assay [7], in assay [8], in assay [9], in assay [17] and in assay [10]. Moreover, the result (with HGF (gene 3082); in [11]; in assay [12]; in assay [13]; in assay [14]; in assay [15]) was inactive.

As for `N#C[C@@H]1CC(F)(F)CN1C(=O)CNC1CC2CCC(C1)N2c1ncccn1` (stereo partly drawn), the result in assay [1], in assay [16], in [2], in assay [3], in assay [4] and in [5] was inactive. Also, the molecule was classed as inactive in [6], in [7], in [8], in [9], in [17] and in assay [10]. Also, the molecule was called inactive (with HGF (gene 3082); in assay [11]; in assay [12]; in assay [13]; in [14]; in [15]).

Turning to `CCCCCCCC(=O)O`, the outcome in assay [1], in [16], in assay [2], in assay [3], in assay [4] and in assay [5] was inactive. The call in [6], in assay [7], in assay [8], in assay [9], in assay [17] and in assay [10] was inactive. For the same molecule, the outcome (with HGF (gene 3082); in [11]; in [13]; in [14]; in assay [15]) was inactive.

Consider `Nc1cccc2c(N)cccc12`, for which the molecule was classed as inactive in [1], in assay [16], in assay [5], in assay [6], in assay [7] and in [8]. The result (in [9]; in assay [17]; in assay [10]; with HGF (gene 3082); in assay [11]; in assay [13]) was inactive. Also, the molecule was called inactive in assay [14] and in [15]. Besides, the results for the AC50 in assay [2], in assay [3] and in assay [4] were 50 µM (active), 10.1 µM (active) and 50 µM (active), respectively.

As to `O=C(O)c1ccccc1C(c1ccc(O)cc1)c1ccc(O)cc1`, the result in assay [1], in assay [16], in assay [2], in [3], in assay [4] and in assay [5] was inactive. Moreover, the outcome in [6], in [7], in assay [8], in assay [9], in assay [17] and in assay [10] was inactive. Further, the molecule was classed as inactive (with HGF (gene 3082); in assay [11]; in assay [12]; in assay [13]; in [14]; in [15]).
